# For part of these data: Results with a measured potency or affinity are listed apart. Calls of active or inactive are those of the source. Unless noted, no rule for the calls is given here.
# Columns and labels:
# [1] = target: Cell division control protein 42 homolog (Homo sapiens) (UniProt P60953); test: inhibition of fluorescent GTP binding to constitutively active Cdc42 – biochemical, multiplex bead flow cytometry, Bodipy-FL-GTP, dose response (AID 1333;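 active = fitted half-maximal concentration within the tested dose range, moderate curve steepness, a statistically real signal drop, and little compound fluorescence or tag-binding interference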)
# Sequence of Cell division control protein 42 homolog (Homo sapiens) (P60953 whole entry, looked up): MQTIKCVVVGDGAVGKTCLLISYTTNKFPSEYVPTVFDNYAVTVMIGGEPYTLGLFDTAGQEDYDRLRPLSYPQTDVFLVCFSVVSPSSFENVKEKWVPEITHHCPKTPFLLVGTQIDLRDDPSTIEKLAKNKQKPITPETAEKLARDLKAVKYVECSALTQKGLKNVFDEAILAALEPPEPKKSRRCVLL
# [2] = target: Cell division control protein 42 homolog (Homo sapiens) (UniProt P60953); test: inhibition of fluorescent GTP binding to wildtype Cdc42 – biochemical, multiplex bead flow cytometry, Bodipy-FL-GTP, dose response (AID 1334;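 active = fitted half-maximal concentration within the tested range, moderate curve steepness, significant signal drop, and little compound fluorescence or bead-linkage interference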); conditions: bead-based flow cytometry, Bodipy-FL-GTP binding to GST-Cdc42; at 100 µM (top of the series) unless noted
# [3] = target: GTPase HRas (Homo sapiens) (UniProt P01112); test: Ras wt fluorescent GTP loading blockade – biochemical, wildtype, multiplex bead flow cytometry, dose response (AID 1335;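 active = fitted half-maximal concentration within 10 nM to 100 µM, steepness 0.5 to 2, significant signal drop, low assay interference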); conditions: bead-based flow cytometry, Bodipy-GTP binding to GST-Ras; at 100 µM (top of the series) unless noted
# Sequence of GTPase HRas (Homo sapiens) (P01112 whole entry, looked up): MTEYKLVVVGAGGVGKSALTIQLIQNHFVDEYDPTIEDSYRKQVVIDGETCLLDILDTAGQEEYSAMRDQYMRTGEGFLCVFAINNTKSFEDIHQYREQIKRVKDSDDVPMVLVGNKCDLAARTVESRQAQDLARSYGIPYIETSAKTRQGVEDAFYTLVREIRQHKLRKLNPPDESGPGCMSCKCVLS
# [4] = system: Ras-related protein Rab-7a (dog), GTP binding; test: blockers of fluorescent GTP binding to Rab7 – biochemical, wildtype, multiplex bead flow cytometry, dose response (AID 1336)
# [5] = target: Ras-related C3 botulinum toxin substrate 1 (Homo sapiens) (UniProt P63000); test: inhibition of wildtype Rac1 nucleotide loading – biochemical, multiplex bead flow cytometry, dose response (AID 1340;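 active = dose curve with midpoint inside tested range, moderate steepness, plateau gap beyond fit error, low compound glow and bead-link interference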); conditions: GST-Rac1 beads, Bodipy-FL-GTP binding; at 100 µM (top of the series) unless noted
# [6] = target: GTPase HRas (Homo sapiens) (UniProt P01112); test: blockade of GTP loading onto mutant Ras – biochemical, activated mutant, multiplex bead flow cytometry, dose response (AID 1341;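 active = dose-response curve with midpoint inside the tested range, moderate steepness, significant amplitude and little compound fluorescence or bead-attachment interference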;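 also: GST-tagged constitutively activated Ras mutant immobilized on beads and multiplexed with other GTPases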)
Structure (SMILES),outcome [1],"fluorescence, percent of control (lower = inhibition) [2]","GTP binding, percent of control [3]",outcome [4],"GTP binding signal, raw median fluorescence (lower = inhibition) (MCF (arbitrary fluorescence units)) [5]",outcome [6]
CCCCCCn1nc(C(=O)OCC(=O)c2c(N)n(C)c(=O)n(C)c2=O)c2ccccc2c1=O,inactive,36%,80.1%,inactive,203,inactive
Cc1ccc(Nc2nc(-c3c(C)nc4ncccn34)cs2)cc1,inactive,29.8%,43.7%,inactive,103,inactive
OC(CNCCC1C=Nc2ccccc21)Cn1c2ccc(Cl)cc2c2cc(Cl)ccc21 (stereo not given),inactive,60.4%,67.9%,inactive,386,inactive
CCOc1ccc(-n2c(C)nc3cc(C(=O)NCc4ccc5c(c4)OCO5)ccc32)cc1,inactive,41.7%,62.5%,inactive,163,inactive
O=C(/C=C/c1ccc(N2CCC(c3ccccc3)=N2)cc1)c1ccccc1,inactive,344%,394%,inactive,651,inactive
COc1cc2c(C)nc3c(c(C)nn3-c3ccccc3)c2cc1OC,inactive,32.3%,71.7%,inactive,167,inactive
C/C(=N\NC(=O)CC1N=C(Cc2ccccc2)NNC1=O)c1ccc(Cl)cc1Cl (stereo not given),inactive,90.1%,160%,inactive,175,inactive
CC1=C(C)CC(C(=O)c2cc(C)ccc2C)C(C(=O)O)C1 (stereo not given),inactive,57.3%,88.3%,inactive,31,inactive
COc1ccc(-n2c(C)cc(/C=C3\SC(=S)N(Cc4ccco4)C3=O)c2C)cc1,inactive,75.8%,89.9%,inactive,230,inactive
CC(C)Sc1nc(-c2ccccc2)cc(=O)[nH]1,inactive,88.8%,156%,inactive,170,inactive
Cc1cc(C)c2sc(N(CCN(C)C)C(=O)c3cc(Cl)sc3Cl)nc2c1,inactive,33.6%,78.8%,inactive,283,inactive
O=C(N/N=C/c1ccc([N+](=O)[O-])o1)c1cn(-c2ccccc2)nc1-c1ccc(Cl)cc1,inactive,31.7%,77%,inactive,207,inactive
Cc1nnc2ccc(-c3cccc(NC(=O)c4ccco4)c3)nn12,inactive,28.7%,59.2%,inactive,131,inactive
COc1cc(NS(=O)(=O)c2ccc(Nc3nc(-c4ccccc4)cs3)cc2)nc(OC)n1,inactive,40.7%,53.3%,inactive,138,inactive
COc1ccc(/C=N/NC(=O)c2ccncc2)cc1Cn1nc([N+](=O)[O-])c(Br)c1C,inactive,38.6%,75.7%,inactive,144,inactive
O=C(CNC(=O)Cc1ccccc1)N=Nc1c(O)n(Cc2ccc3c(c2)OCO3)c2ccccc12,inactive,36.1%,48.5%,inactive,112,inactive
COc1c(C)cc(Br)cc1C(=O)O,inactive,46.9%,97%,inactive,59.3,inactive
NC(=O)c1cc2nc(-c3ccco3)cc(C(F)(F)F)n2n1,inactive,29.6%,40.3%,inactive,91.8,inactive
COc1ccc(Cn2c(O)c(/C=N/NC(=O)c3cccnc3)c3ccccc3c2=O)cc1,inactive,17.2%,68.9%,inactive,63.7,inactive
S=C(NCCc1ccccc1)N1CCn2cccc2C1c1cccnc1 (stereo not given),inactive,28%,63.3%,inactive,227,inactive
COc1ccc(S(=O)(=O)N2CCCCC2)cc1NC(=O)c1ccc([N+](=O)[O-])o1,inactive,32.3%,73.3%,inactive,172,inactive
COc1ccccc1C(=O)Nc1nc(-c2ccc3c(c2)OCCO3)cs1,inactive,28.6%,77%,inactive,216,inactive
Cc1ccc(S(=O)(=O)Cc2ccc(C(=O)N3CCN(c4cc(C)ccc4C)CC3)o2)cc1,inactive,35%,59.9%,inactive,0,inactive
CC(C)NC(=O)C12CC3CC(C1)CC(n1cnc(Cl)n1)(C3)C2,inactive,41.5%,89.6%,inactive,319,inactive
Cc1cc2nc3c(=O)n(C4CCCCC4)c(=O)[nH]c3nc2cc1N,inactive,42.7%,53.2%,inactive,146,inactive
COc1cc2c(cc1OC)-c1cc(NC3CCCCCCC3)nc(=O)n1CC2,inactive,33.3%,68.6%,inactive,142,inactive
Cc1cc(Cl)ccc1OCC(=O)OCC(=O)Nc1ccc(F)c([N+](=O)[O-])c1,inactive,53%,70.9%,inactive,0,inactive
COc1cc2[nH]c(=S)nc(NCCc3ccc(S(N)(=O)=O)cc3)c2cc1OC,inactive,36.7%,81.9%,inactive,268,inactive
CCOc1ccccc1NC(=O)CSc1ccc2nnc(-c3cccnc3)n2n1,inactive,29.2%,65.1%,inactive,136,inactive
Cc1nonc1OCCNc1ccc([N+](=O)[O-])cc1[N+](=O)[O-],inactive,50.3%,63.5%,inactive,209,inactive

# Reference: PubChem BioAssay
